# In PubChem BioAssay:
# Test: binders from COS7 lysate, DM2A8 probe, primary screen, torsin A project, cell lysate, small-molecule microarray, fluorescence 635/667 (AID 1065)
# Conditions: higher = more signal, COS7 lysate expressing mutant human TOR1A
row,SMILES,composite z-score
1,COc1cc2c(cc1OC)CN(C(=O)[C@@H]1[C@H]3C(=O)O[C@H](c4ccccc4)[C@H](c4ccccc4)N3[C@H](c3ccc(OCCO)cc3)[C@@]13C(=O)Nc1ccc(C#CC4(O)CCCCCC4)cc13)CC2,0.416
2,C=C(/C(=C/C[C@H](OC(C)=O)c1cccc(OCCO)c1)c1cnc2ccccc2c1)C(C)C,0.21
3,OCCCC1=CC(c2ccc(CN3CCCC3)cc2)N(Cc2sc3ccccc3c2Cl)CC1 (stereo not given),0.41
4,CCOC(=O)C[C@H]1[C@H](OC(=O)c2ccccc2-c2ccccc2)[C@@H](NC(=O)C2CCCCC2)c2cc(OCCCO)ccc2N1C(=O)Cc1ccc(OC)cc1,0.154
5,CN1C(=O)C2C=CC(C(O)c3cccc4ccccc34)N(N3CCCCC3)C2C1=O (stereo not given),1.12
6,CC1=C([C@H](O)CCc2ccccc2)[C@H](CO)[C@@H]2C(=O)N(C)C(=O)[C@@H]2C1,0.388
7,O=C1O[C@@H](c2ccccc2)[C@@H](c2ccccc2)N2[C@@H](c3ccc(OCCO)cc3)[C@]3(C(=O)Nc4ccccc43)[C@@H](C(=O)O)[C@H]12,0.144
8,C=C(/C(=C/C[C@@H](OC(C)=O)c1cccc(OCCO)c1)c1cc(C(=O)OC)ccc1OC)C(C)C,1.11
9,CCOC(=O)C[C@H]1[C@H](OC(=O)c2cc3ccccc3oc2=O)[C@@H](NC(=O)c2ccc(-c3ccccc3)cc2)c2cc(OCCCO)ccc2N1C(=O)c1ccc2ccccc2n1,0.804
10,CC[C@H]1C2=C3C(CC[C@H]4C(OCc5ccc(F)cc5C(F)(F)F)OC[C@](C)([C@@H]34)N(C(=O)OC(C)(C)C)C2)C(COC)C1COC (stereo not given in full),-0.281
11,C=CCOC(=O)[C@H]1[C@@H]2C(=O)O[C@@H](c3ccccc3)[C@@H](c3ccccc3)N2[C@@H](c2ccc(OCCOC(=O)[C@H]3C[C@H]4C(=O)N[C@@H](CCCCNC(C)=O)C(=O)N4[C@H]3c3ccc(O)cc3)cc2)[C@]12C(=O)Nc1ccccc12,0.498
12,[N-]=[N+]=Nc1ccccc1[C@@H]1OC(c2ccc(OCCCO)cc2)=N[C@]1(Cc1ccccc1)C(=O)NCC(O)CO (stereo not given in full),2.11
13,COc1ccc(C(O)C2C=CC3C(=O)N(c4ccccc4)C(=O)C3N2Nc2ccc([N+](=O)[O-])cc2)cc1 (stereo not given),-0.0823
14,O=C1OCC=C[C@H]2OC34C=CCN(Cn5nnc6ccccc65)C(=O)[C@H]3N(CCCO)C(=O)[C@@H]4[C@@H]12 (stereo not given in full),-0.772
15,CCC[C@@H]1C[C@@]1(CCC)[C@@H](NC(=O)OCc1ccccc1)c1ccc(-c2ccccc2)cc1,-0.602
16,CC(C)(C)OC(=O)CC[C@@]1(C(=O)NCc2ccccc2)N=C(c2ccc(OCCCO)cc2)O[C@@H]1c1ccccc1N=[N+]=[N-],0.559
17,COCCCNC(=O)[C@]1(CCS(=O)(=O)c2ccccc2)N=C(c2ccc(OCCCO)cc2)O[C@@H]1c1ccccc1CN=[N+]=[N-],1.32
18,C=C(COC)/C(=C/C[C@H](OC(=O)c1ccncc1)c1ccccc1OCCO)c1cnc2ccccc2c1,0.171

row,SMILES,composite z-score
1,O=C(NCC(F)(F)F)[C@@H]1c2ccccc2C(=O)N(Cc2cc(F)cc(C(F)(F)F)c2)[C@H]1c1ccc(CO)cc1,-0.823
2,Cc1ccccc1C(O)C1C=CC2C(=O)N(C)C(=O)C2N1N(c1ccccc1)c1ccccc1 (stereo not given),-0.038
3,COCCOC(=O)N1C(=O)[C@@]2(c3cc(C#CC4=CCCCC4)ccc31)[C@H](C(N)=O)[C@H]1C(=O)O[C@H](c3ccccc3)[C@H](c3ccccc3)N1[C@@H]2c1ccccc1OCCO,0.33
4,C[N+](C)(C)CCCCCCNC(=O)[C@H]1C[C@H]2C(=O)NCC(=O)N2[C@H]1c1ccc(O)cc1,0.71
5,O=C1OCC=C[C@H]2OC34C=CCN(Cc5ccccc5)C(=O)[C@H]3N(CCCCCCO)C(=O)[C@@H]4[C@@H]12 (stereo not given in full),-0.443
6,COc1ccc(-c2nc(-c3ccccc3)c3c(c2C)CO[Si]3(C(C)C)C(C)C)cn1,0.0662
7,COCCOC(=O)N1C(=O)[C@@]2(c3cc(C#CC4(O)CCCCCC4)ccc31)[C@H](c1ccc(O)cc1)N1[C@H](c3ccccc3)[C@H](c3ccccc3)OC(=O)[C@H]1[C@@H]2C(=O)NC[C@H](O)c1ccccc1,0.556
8,[N-]=[N+]=NCc1ccccc1C[C@@]1(C(=O)NCc2ccccc2)N=C(c2ccc(OCCCO)cc2)O[C@@H]1c1ccccc1N=[N+]=[N-],0.421
9,[N-]=[N+]=NCc1ccccc1C[C@@]1(C(=O)N2CCOCC2)N=C(c2ccc(OCCCO)cc2)O[C@@H]1c1ccccc1,0.572
10,COc1ccc(NC(=O)O[C@H]2[C@H](OC(=O)Nc3ccccc3)[C@H](OC(=O)Nc3ccccc3)[C@@H](OC)O[C@@H]2CO)cc1,1
11,COCCOC(=O)N1C(=O)[C@@]2(c3ccccc31)[C@H](C(=O)N1CCN(c3ncccn3)CC1)[C@H]1C(=O)O[C@H](c3ccccc3)[C@H](c3ccccc3)N1[C@@H]2c1ccc(O)cc1,0.0128
12,CCCCO[C@H]1C[C@H]2C(I)=C[C@@H]1C(=O)[C@]21CO1,0.823
13,COc1ccc(CN(C2=CC[C@@]3(C(N)=O)C(=O)C(Cl)=C(Cl)C(=O)[C@@]3(C#N)C2)S(=O)(=O)c2ccc(Br)cc2)cc1,-0.0483
14,CCCCN1CC=CC23O[C@@H]4/C=C\CCC(C)OC(=O)C4[C@H]2C(=O)N(C(CO)C(C)C)[C@@H]3C1=O (stereo not given in full),0.642
15,[N-]=[N+]=NCc1ccccc1C[C@]1(C(N)=O)N=C(c2ccc(OCCCO)cc2)O[C@H]1c1ccccc1,0.514
16,C=CCNC(=O)[C@H]1[C@@H]2C(=O)O[C@@H](c3ccccc3)[C@@H](c3ccccc3)N2[C@@H](c2ccc(O)cc2)[C@]12C(=O)Nc1ccc(C#CC3(O)CCCCCC3)cc12,1.01
17,NCCCCCNC(=O)[C@@H]1C[C@@H]2C(=O)NCC(=O)N2[C@@H]1c1cccc(OCCO)c1,0.45
